The text below walks through data of PubChem BioAssay.

Molecules are shown by their SMILES. Calls of active or inactive are those of the source.

The test system of assay [1] is Plasmodium falciparum Sir2 (PF13_0152, Sir2A). Put plainly: Plasmodium falciparum Sir2A binding compounds – biochemical, small-molecule microarray, 635 nm fluorescence, primary screen (AID 1098).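 Also: score merges spot fluorescence intensity with its signal-to-noise ratio.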 The following applies: fluorescence 635 nm, higher = more signal.
Assay [2] is described as follows: probe aDKK1 binding to arrayed compounds – biochemical, biotinylated probe, 635/667 nm fluorescence, primary screen (AID 1099).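 Also: score merges 667nm spot fluorescence with signal to noise across triplicate slides.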 The following applies: higher = more signal; small-molecule microarray, probe aDKK1, fluorescence unless noted.
Assay [3] can be described thus: probe aCHRDL2 binding to arrayed compounds – biochemical, biotinylated probe, 635/667 nm fluorescence, primary screen (AID 1100). The following applies: higher = more signal; small-molecule microarray, probe aCHRDL2, fluorescence unless noted.
Assay [4] is described as follows: change in splice reporter luminescence, either direction, cell-based, HEK293, spliceosome inhibition project, primary screen (AID 1101).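 Also: HEK293 cells carrying a splicing-competent luciferase reporter gene; test concentration not given here.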 The following applies: HEK293 splicing luciferase reporter, 24 h; higher = more signal, called active from +8 up or from −8 down unless noted.
The target of assay [5] is Fibroblast growth factor 10 (Homo sapiens) (UniProt O15520). The assay can be described thus: compounds binding fibroblast growth factor 10 – biochemical, small-molecule microarray, 635 nm fluorescence, primary screen (AID 1102). The note with it: FGF10 binding, fluorescence 635 nm, higher = more signal.
Fibroblast growth factor 10 (Homo sapiens), sequence (O15520 whole entry, looked up): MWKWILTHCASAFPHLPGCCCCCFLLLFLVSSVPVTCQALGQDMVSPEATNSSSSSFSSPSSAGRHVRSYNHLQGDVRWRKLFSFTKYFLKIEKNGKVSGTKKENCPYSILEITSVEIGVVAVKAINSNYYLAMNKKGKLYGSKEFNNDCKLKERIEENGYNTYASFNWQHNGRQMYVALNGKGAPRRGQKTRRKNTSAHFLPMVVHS
The subject of assay [6] is glycogen synthase kinase-3 (GSK3A per assay name; protocol says GSK3B). Put plainly: compounds binding glycogen synthase kinase-3 – biochemical, small-molecule microarray, 635 nm fluorescence, GSK3A, primary screen (AID 1103). Also: the record names both GSK3A and GSK3B. The note with it: fluorescence 635 nm, higher = more signal.
For assay [7], the target named is Epidermal growth factor receptor (Homo sapiens) (UniProt P00533). Put plainly: compounds binding epidermal growth factor receptor – biochemical, small-molecule microarray, 635 nm fluorescence, primary screen (AID 1104).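 Also: score merges 667 nm emission intensity with spot signal to noise over triplicate slides.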 The following applies: EGFR binding, higher = more signal.
Epidermal growth factor receptor (Homo sapiens), sequence (P00533 whole entry, looked up): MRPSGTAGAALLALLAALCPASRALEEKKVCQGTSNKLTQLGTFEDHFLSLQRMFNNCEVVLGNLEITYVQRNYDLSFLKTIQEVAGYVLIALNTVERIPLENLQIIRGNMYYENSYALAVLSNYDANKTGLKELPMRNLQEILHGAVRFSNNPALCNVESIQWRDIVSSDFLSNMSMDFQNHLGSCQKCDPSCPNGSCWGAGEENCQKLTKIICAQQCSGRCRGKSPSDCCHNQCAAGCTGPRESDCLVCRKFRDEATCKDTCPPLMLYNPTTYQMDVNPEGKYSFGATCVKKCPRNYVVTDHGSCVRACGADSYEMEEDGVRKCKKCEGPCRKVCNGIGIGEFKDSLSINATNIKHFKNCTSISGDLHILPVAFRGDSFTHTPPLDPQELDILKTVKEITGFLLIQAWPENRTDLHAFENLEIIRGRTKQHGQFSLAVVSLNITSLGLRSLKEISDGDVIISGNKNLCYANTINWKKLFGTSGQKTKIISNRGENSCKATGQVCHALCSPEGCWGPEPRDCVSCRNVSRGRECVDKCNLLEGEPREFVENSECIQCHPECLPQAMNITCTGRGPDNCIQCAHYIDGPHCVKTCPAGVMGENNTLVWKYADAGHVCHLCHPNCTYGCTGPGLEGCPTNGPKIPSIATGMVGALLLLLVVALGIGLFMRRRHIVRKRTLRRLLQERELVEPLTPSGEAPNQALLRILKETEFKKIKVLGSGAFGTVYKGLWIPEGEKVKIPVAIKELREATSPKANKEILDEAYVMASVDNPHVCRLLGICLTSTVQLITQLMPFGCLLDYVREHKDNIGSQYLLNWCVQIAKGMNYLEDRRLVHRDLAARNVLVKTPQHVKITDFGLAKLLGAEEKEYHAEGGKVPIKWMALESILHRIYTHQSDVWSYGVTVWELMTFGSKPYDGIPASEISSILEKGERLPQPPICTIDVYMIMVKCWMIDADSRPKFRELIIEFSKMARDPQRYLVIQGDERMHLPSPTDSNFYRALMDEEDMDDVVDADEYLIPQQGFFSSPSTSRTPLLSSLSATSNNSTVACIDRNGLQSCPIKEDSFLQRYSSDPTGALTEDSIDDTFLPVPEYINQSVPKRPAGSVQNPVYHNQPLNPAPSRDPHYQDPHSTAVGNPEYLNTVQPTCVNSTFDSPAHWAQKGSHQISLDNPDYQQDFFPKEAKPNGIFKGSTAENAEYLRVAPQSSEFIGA
Assay [8] concerns the target Follistatin-related protein 3 (Homo sapiens) (UniProt O95633). Put plainly: compounds binding follistatin-related protein 3 – biochemical, small-molecule microarray, 635 nm fluorescence, primary screen (AID 1105).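 Also: score merges emission near 667 nm and signal to noise per printed spot across three slides.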 The following applies: FSTL3 binding, higher = more signal.
For assay [9], the target named is Dickkopf-related protein 1 (Homo sapiens) (UniProt O94907). The assay can be described thus: small molecules binding DKK1 protein – biochemical, small-molecule microarray, 635 nm fluorescence scan, primary screen (AID 1106).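 Also: score merges emission near 667 nm with signal to noise over three replicate slides.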 The note with it: higher = more signal.
Dickkopf-related protein 1 (Homo sapiens), sequence (O94907 whole entry, looked up): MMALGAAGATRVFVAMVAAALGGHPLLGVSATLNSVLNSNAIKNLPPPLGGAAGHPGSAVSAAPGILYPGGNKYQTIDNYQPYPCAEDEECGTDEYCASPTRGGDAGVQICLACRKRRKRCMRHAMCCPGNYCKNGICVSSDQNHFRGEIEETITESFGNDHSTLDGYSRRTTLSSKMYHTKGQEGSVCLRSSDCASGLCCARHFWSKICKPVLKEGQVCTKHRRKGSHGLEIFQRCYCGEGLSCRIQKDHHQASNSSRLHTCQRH
The test system of assay [10] is Inhibin beta A chain (activin A). The assay can be described thus: small molecules binding activin A – biochemical, small-molecule microarray, 635 nm fluorescence scan, primary screen (AID 1107).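 Also: mouse activin A protein probed at 4.33 µg/mL on printed slides; score merges bound-protein fluorescence near 667 nm with spot signal-to-noise.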 The following applies: INHBA, higher = more signal.
Assay [11] deals with Human papillomavirus type 1a protein E7 (residues 44-93). Put plainly: small molecules binding HPV E7 44-93 – biochemical, small-molecule microarray, residues 44-93, 635 nm fluorescence, primary screen (AID 1108).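 Also: E7 fragment applied at 1 µg/mL in TBST for 1 h at 4 C; score combines spot fluorescence with its signal to noise ratio.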 The following applies: fluorescence 635 nm, higher = more signal.
Assay [12] in a line: hepatitis C replication reporter changes, two-sided – Huh7 cells, luciferase reporter, HCV replication inhibitor project, primary screen (AID 1109).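 Also: huh7 hepatoma cells harbouring a luciferase neomycin HCV replicon reporter; luciferase luminescence as measure of HCV replicon replication; test concentration not given here.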 The following applies: Huh7 HCV replicon luciferase reporter, 48 h; higher = more signal. (In general: In a reporter assay the amount or activity of a reporter protein is the signal.)
Assay [13] has as its target Left-right determination factor 2 (Homo sapiens) (UniProt O00292). The assay can be described thus: small molecules binding LEFTY2 protein – biochemical, small-molecule microarray, 635 nm fluorescence scan, primary screen (AID 1110). The following applies: higher = more signal.
In assay [14] the target is Calmodulin-1 (Homo sapiens) (UniProt P0DP23). Put plainly: small molecules binding calmodulin-1 with EGTA – biochemical, small-molecule microarray, Cy5-labelled CALM1, profiling panel (AID 1111).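 Also: labelled calmodulin applied in Tris saline Tween buffer holding calcium plus EGTA and DTT.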 The following applies: Cy5-CALM1 binding fluorescence, higher = more signal.
Assay [15] has the same target. The assay can be described thus: small molecules binding Ca-loaded calmodulin-1 – biochemical, small-molecule microarray, Cy5-labelled CALM1, plus calcium, artefact control for SMM control-protein annotation, profiling panel (AID 1112).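 Also: score merges spot fluorescence with signal to noise from triplicate slides.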 The note with it: Cy5-CALM1 binding fluorescence, higher = more signal.
Assay [16] can be described thus: probe aWnt5a binding to arrayed compounds – biochemical, biotinylated probe, 635/667 nm fluorescence, primary screen (AID 1113).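 Also: score merges 667 nm fluorescence intensity with signal-to-noise per printed feature.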 The following applies: higher = more signal; small-molecule microarray, probe aWnt5a, fluorescence unless noted.
Assay [17] can be described thus: probe aShh binding to arrayed compounds – biochemical, biotinylated probe, 635/667 nm fluorescence, primary screen (AID 1114).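 Also: probe is biotin-labelled aShh protein from a stem cell growth factor screen; measures binding of labelled protein to compounds printed on the slide; score merges feature fluorescence at 667 nm with signal-to-noise.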 The note with it: higher = more signal; small-molecule microarray, probe aShh, fluorescence unless noted.
Assay [18] is described as follows: probe aNog binding to arrayed compounds – biochemical, biotinylated probe, 635/667 nm fluorescence, primary screen (AID 1115).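 Also: probe is biotinylated aNog protein used at 0.15 µg/mL for 1 h at 4 C; z-score combines 667 nm fluorescence of each spot with its signal to noise.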 The following applies: higher = more signal; small-molecule microarray, probe aNog, fluorescence unless noted.
For assay [19], the target named is Torsin-1A-interacting protein 1 (Homo sapiens) (UniProt Q5JTV8). Put plainly: compound microarray binding of lysate hLAP1 – cell lysate, small-molecule microarray, COS7 lysate, 635/667 nm fluorescence, primary screen (AID 1116). The following applies: 635 nm fluorescence, higher = more signal.
Torsin-1A-interacting protein 1 (Homo sapiens), sequence (Q5JTV8 whole entry, looked up): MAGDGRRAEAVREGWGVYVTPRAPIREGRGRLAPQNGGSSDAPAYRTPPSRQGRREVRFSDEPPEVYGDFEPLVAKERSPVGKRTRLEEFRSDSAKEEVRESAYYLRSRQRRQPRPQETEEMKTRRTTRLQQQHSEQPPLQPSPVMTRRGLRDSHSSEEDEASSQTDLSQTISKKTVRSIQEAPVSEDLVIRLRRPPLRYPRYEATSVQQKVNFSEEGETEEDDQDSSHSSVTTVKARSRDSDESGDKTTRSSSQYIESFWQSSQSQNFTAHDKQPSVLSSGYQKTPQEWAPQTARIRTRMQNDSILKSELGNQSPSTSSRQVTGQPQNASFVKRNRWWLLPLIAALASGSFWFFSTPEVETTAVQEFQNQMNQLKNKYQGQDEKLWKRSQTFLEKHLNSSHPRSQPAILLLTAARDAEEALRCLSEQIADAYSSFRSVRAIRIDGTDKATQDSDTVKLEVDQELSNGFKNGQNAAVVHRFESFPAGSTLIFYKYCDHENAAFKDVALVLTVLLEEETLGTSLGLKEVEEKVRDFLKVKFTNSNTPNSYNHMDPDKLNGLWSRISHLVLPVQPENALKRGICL
In assay [20] the target is Alpha-bungarotoxin (Bungarus multicinctus) (UniProt P60615). The assay can be described thus: compounds binding labelled alpha-BTX control protein – biochemical, small-molecule microarray, Alexa647 label, 635/667 nm fluorescence, artefact control for SMM control protein annotation, profiling panel (AID 1117). The note with it: alpha-BTX-A647 binding fluorescence, higher = more signal.
Alpha-bungarotoxin (Bungarus multicinctus), sequence (P60615 whole entry, looked up): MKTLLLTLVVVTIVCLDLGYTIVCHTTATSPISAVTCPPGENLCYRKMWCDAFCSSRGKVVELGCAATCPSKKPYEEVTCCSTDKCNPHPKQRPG

Follistatin-related protein 3 (Homo sapiens), sequence (O95633 whole entry, looked up): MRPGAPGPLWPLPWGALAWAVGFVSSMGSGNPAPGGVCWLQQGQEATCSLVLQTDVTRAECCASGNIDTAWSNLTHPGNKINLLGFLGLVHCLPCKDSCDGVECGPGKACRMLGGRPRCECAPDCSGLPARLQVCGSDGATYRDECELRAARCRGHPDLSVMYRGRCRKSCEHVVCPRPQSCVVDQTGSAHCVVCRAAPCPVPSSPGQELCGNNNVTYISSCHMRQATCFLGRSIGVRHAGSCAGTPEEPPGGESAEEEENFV
Left-right determination factor 2 (Homo sapiens), sequence (O00292 whole entry, looked up): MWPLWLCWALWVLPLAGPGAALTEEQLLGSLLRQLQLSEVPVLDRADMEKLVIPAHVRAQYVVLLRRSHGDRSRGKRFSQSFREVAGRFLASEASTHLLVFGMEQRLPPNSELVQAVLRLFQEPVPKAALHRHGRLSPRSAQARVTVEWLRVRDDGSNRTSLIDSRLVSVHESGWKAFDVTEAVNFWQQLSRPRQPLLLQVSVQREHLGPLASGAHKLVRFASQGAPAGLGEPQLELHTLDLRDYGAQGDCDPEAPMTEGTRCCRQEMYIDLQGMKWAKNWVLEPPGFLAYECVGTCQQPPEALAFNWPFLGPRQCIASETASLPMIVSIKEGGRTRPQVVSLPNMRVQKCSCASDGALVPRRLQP

As to `COC(=O)[C@@]1(Cc2ccccc2)[C@H]2c3cc(C(=O)N(C)C)[nH]c3C[C@H]2CN1C(=O)c1ccccc1`, the composite z-score is 0.45 in assay [1]; 0.425 in assay [2]; 0.709 in [3]; -0.36 in assay [5]; -1.15 in assay [6]; -0.649 in assay [7]. Moreover, the composite z-score is -1.32 in assay [8]; -1.06 in assay [9]; 1.02 in assay [10]; -0.452 in assay [11]; -0.476 in [13]; 0.157 in assay [14]. Besides, the composite z-score is 0.136 in assay [15]; 0.0037 in [16]; 0.333 in assay [17]; 0.629 in assay [18]; 0.533 in [19]; -0.0856 in assay [20]. Moreover, the z-score in [4] was 0.454 (inactive); in assay [12], -0.454.
As to `CCCc1cc2c(n1Cc1cccc(Cl)c1)C(C)C1CN(C(=O)c3ccccc3)C(C)(C(=O)OC)C21` (stereo not given), the composite z-score in [1] is 0.922; in assay [2], 1.37; in assay [3], 1.54; in [5], 0.368; in assay [6], 0.146; in assay [7], -0.458. In addition, the composite z-score is -0.0989 in assay [8]; -1.61 in assay [9]; 1.24 in assay [10]; 0.226 in [11]; -0.587 in [13]; 2.18 in assay [14]. In addition, the composite z-score is 1.37 in assay [15]; -0.0445 in [16]; 0.261 in assay [17]; 1.71 in [18]; 2.22 in assay [19]; 0.818 in assay [20]. The results for the z-score in assay [4] and in [12] were -3.44 (inactive) and -2.24, respectively.
As to `CN1CCC(c2ccc(CO)cc2)=CC1c1cccs1` (stereo not given), the composite z-score in assay [1] is 0.0161; in assay [2], -0.367; in [3], -0.17; in assay [5] it was -0.474; in [6], -0.323; in assay [7] it was 0.0626. The composite z-score in assay [8] was 0.152; in assay [9], 1.55; in assay [10], 0.917; in [11], -0.895; in [13], -0.0469; in assay [14], -0.0348. Further, the composite z-score is -0.556 in assay [15]; -0.0685 in assay [16]; -0.0769 in [17]; -0.216 in assay [18]; 0.238 in [19]; 0.945 in assay [20]. Also, the z-score is -0.0418 (inactive) in [4] and 1.05 in assay [12].
For the compound `CCOC(=O)[C@H]1CC=C2C(=O)Oc3ccccc3[C@@H]21`, the composite z-score is -0.283 in assay [1]; -0.295 in assay [2]; 0.521 in assay [3]; -0.375 in [5]; -0.45 in assay [6]; -0.695 in assay [7]. For the same compound, the composite z-score is -0.77 in [8]; -1.06 in assay [9]; 0.0965 in assay [10]; 0.252 in assay [11]; -0.562 in assay [13]; -0.229 in assay [14]. For the same compound, the composite z-score in assay [15] is -0.42; in assay [16] it was -0.129; in assay [17] it was -0.366; in [18] it was 0.356; in [19], -1.28; in assay [20], -0.0764. In addition, the z-score in assay [4] was -0.0119 (inactive); in assay [12], -1.93.
In the case of `CCc1cc2c(nc1CC)CCN(CCC(C)=NOC)C2`, the composite z-score in assay [1] was 0.0885; in assay [2], -0.112; in assay [3] it was 0.662; in assay [5], 0.179; in assay [6], 0.344; in assay [7], 0.961. Moreover, the composite z-score in assay [8] is 0.763; in assay [9] it was 0.755; in assay [10], 1.66; in [11], 0.711; in [13], 0.802; in assay [14], -0.47. The composite z-score in assay [15] is 0.107; in [16], 0.0375; in assay [17] it was -0.117; in [18], -0.148; in assay [19], 1; in assay [20], -0.0978. Further, the z-score in assay [4] is 0.0386 (inactive); in assay [12] it was -1.06.
Regarding `COC(=O)[C@@]1(Cc2ccc(F)cc2)[C@H]2c3cc(C(=O)N(C)C)[nH]c3C[C@H]2CN1C(=O)c1ccccc1`, the composite z-score in [1] is 0.878; in [2], 0.588 [setting not given]; in [3] it was 0.826 [setting not given]; in assay [5] it was 0.554; in assay [6], -0.275; in assay [7], -0.157. For the same compound, the composite z-score in assay [8] was -0.589; in [9] it was -0.503; in [10] it was 0.938; in assay [11], 0.717; in [13], -0.193; in assay [14], 0.366. Moreover, the composite z-score in [15] is -0.0836; in assay [16], 0.0151 [setting not given]; in assay [17], -0.343 [setting not given]; in assay [18] it was 0.519 [setting not given]; in [19], 0.125; in [20] it was 0.125. Moreover, the z-score in assay [4] was -0.825 [setting not given] (inactive); in [12], -0.0885.
Regarding `C[C@@H]1OC=C2[C@@H](O)[C@H]3O[C@H]3C(=O)[C@]23[C@H]1[C@H]1C2=C([C@@H](O)[C@H]4O[C@H]4C2=O)[C@@H]3O[C@@H]1C`, the composite z-score in assay [1] was -0.636; in [2], -0.0177; in [3], -0.572; in assay [5] it was 0.0109; in assay [6], -0.349; in assay [7], 0.367. Also, the composite z-score in assay [8] was 0.22; in assay [9], 0.568; in assay [10], 0.503; in assay [11], -2.16; in [13] it was 0.425; in assay [14] it was -1.11. Also, the composite z-score is -0.718 in [15]; -0.224 in [16]; -0.2 in assay [17]; -0.244 in assay [18]; 0.0387 in assay [19]; -0.244 in [20]. Besides, the z-score in assay [4] was 0.802 (inactive); in assay [12], -1.29.
`COC(=O)[C@H]1[C@@H](O)[C@@]2(O)c3c(OC)cc(OC)cc3O[C@@]2(c2ccc(OC)cc2)[C@@H]1c1ccccc1`: the composite z-score in assay [1] was 0.373; in [2] it was -0.193; in assay [3], -0.482; in assay [5], 0.384; in assay [6], 0.586; in assay [7] it was 0.628. The composite z-score in [8] stood at 0.554; in assay [9] it was 0.962; in [10] it was 0.0587; in [11], 0.828; in [13] it was 0.473; in [14], 0.371. The composite z-score in assay [15] was -0.402; in assay [16] it was -0.0606; in assay [17], 0.0684; in assay [18], 0.117; in assay [19], 0.537; in assay [20], 0.611. In addition, the values for the z-score in assay [4] and in assay [12] were -1.89 (inactive) and 1.91, respectively.
